# Results filed as inconclusive are left out. Calls of active or inactive are those of the source. The call rests on the fitted dose curve; in most records, active means well fitted inhibition curve with a large enough effect; inconclusive means small, poorly fitted or top-dose-only effect; inactive means flat fitted curve, though single readings scatter.
# System: CRL-7250
# Assay: qHTS assay to identify novel small-molecules to repurpose for Merkel cell carcinoma treatment (AID 1296009); further: nearly all actives have a fitted effect of over 60% in size
# Conditions: MCC and control cell lines, CellTiter-Glo viability, 72 h; series mostly up to 92 µM; activity change, negative = cytotoxicity: at the top concentration
# In short: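 qHTS format: cells treated with library compounds in DMSO across 8 (NPC) or 11 (MIPE) concentrations. Readout after 72 hr at 37 degree celsius was CellTiter-Glo luminescence.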
row,SMILES,outcome
1,CCn1nnnc1NCc1ccc(C(C)C)cc1,inactive
2,Cn1nccc1-c1ccccc1Oc1ccc(S(=O)(=O)Nc2nccs2)cc1C#N,inactive
3,C[C@@H]1CC[C@]2(C(=O)O[C@@H]3O[C@H](CO)[C@@H](O)[C@H](O)[C@H]3O)CC[C@]3(C)C(=CCC4[C@@]5(C)C[C@@H](O)[C@H](O)[C@@](C)(C(=O)O[C@H]6[C@H](O)C[C@@]7(C)C(CC[C@]8(C)C7CC=C7[C@H]9[C@](C(=O)O[C@@H]%10O[C@H](CO)[C@@H](O)[C@H](O)[C@H]%10O)(CC[C@@H](C)[C@@]9(C)O)CC[C@]78C)[C@@]6(CO)C(=O)O)C5CC[C@]43C)[C@@H]2[C@]1(C)O (some centres undefined),inactive [at 9.27 µM]
4,C/C(=C\CCC1(C)C2CCC(C2)C1(C)O)C(=O)O (centres undefined),inactive
5,COc1ccccc1CN[C@H]1CCCN[C@H]1c1ccccc1,inactive
6,C=C1CC[C@H]2[C@@](C)(CCC(OC3OC(CO)C(O)C(O)C3O)[C@@]2(C)CO)C1C(=O)CC1=CCOC1=O (some centres undefined),inactive [at 17.4 µM]
7,CC(C)[C@](O)(c1ccc2cc(OC(F)F)c(OC(F)F)cc2c1)c1cn[nH]n1,inactive
8,O=[N+]([O-])c1ccc(Oc2ccc3c(c2)CCC(c2ccccc2)O3)nc1 (centres undefined),inactive
9,Nc1ncnc2c1ncn2[C@H]1O[C@@H](C(=O)N2CCN(CC(=O)Nc3cccc4c3CNC4=O)CC2)[C@H](O)[C@@H]1O,inactive
10,C=C1CCC2C(C)(C)C(O)CCC2(C)C1CCC(C)CCOC(C)=O (centres undefined),inactive
11,COc1ccc(/C=C/C(=O)O[C@@H]2[C@@H](OC(C)=O)[C@@H](OC(C)=O)[C@H](O[C@H]3[C@@H]4C=CO[C@@H](O[C@@H]5O[C@H](CO)[C@@H](O)[C@H](O)[C@H]5O)[C@@H]4[C@@]4(CO)O[C@@H]34)O[C@H]2C)cc1,inactive [at 17.4 µM]
12,C[C@@H]1[C@H]2[C@H](O[C@@H]3O[C@H](CO)[C@@H](O)[C@H](O)[C@H]3O)OC=C(C(=O)O)[C@H]2C[C@@H]1O,inactive
13,CC(=O)O[C@@H]1[C@H](O[C@@H]2O[C@@H](CO)[C@H](O)[C@H]2O)[C@@H](O[C@@H]2O[C@@H](C)[C@H](O[C@@H]3OC[C@@H](O)[C@H](O)[C@H]3O)[C@@H](O)[C@H]2O)[C@H](OC(=O)[C@]23CCC(C)(C)C[C@H]2C2=CCC4[C@@]5(C)CC[C@H](O[C@@H]6O[C@H](C(=O)O)[C@@H](O)[C@H](O)[C@H]6O[C@@H]6O[C@H](CO)[C@H](O)[C@H](O)[C@H]6O)[C@@](C)(C=O)C5CC[C@@]4(C)[C@]2(C)CC3)O[C@@H]1C (some centres undefined),inactive [at 9.27 µM]
14,Cc1nnc(-c2ccc3occ(-c4ccc(S(C)=O)cc4)c3c2)o1 (centres undefined),inactive

# From PubChem BioAssay (NCATS)
